Data reported in the supplement of paper PMC6555819.

Columns and labels:
Assay in all cases: PBM binding z-score (relative to random genomic background probes); higher = stronger binding; sequences stand for … in GC…GCGATTGACAGCGTAGAATGAAGG
[1] = tested on: FXR:RXRa (NR concentration 270 nM, RXRa partner concentration 90 nM)
Summary of the method: (§1)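 Custom Agilent 4×180K protein-binding microarrays carried double-stranded probes. Their 34-nt variable regions held direct-repeat seeds, single-nucleotide variants, half-site ablations and random human genomic background sequences. Arrays were incubated 1 h with ligand-free nuclear receptor dimers in PBS pH 7.4, 2% milk, 0.02% Triton X-100, 1 mM DTT, 0.2 mg/mL BSA and 0.4 mg/ml salmon testes DNA. Antibodies against each partner (one per run) detected binding, and scanned fluorescence was regression-normalized. Binding z-scores use random background probes as reference.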

[2] = tested on: LXRa:RXRa (NR concentration 270 nM, RXRa partner concentration 90 nM)
Summary of the method: as §1

[3] = tested on: LXRa homodimer (NR concentration 270 nM)
Summary of the method: as §1

[4] = tested on: LXRb:RXRa (NR concentration 270 nM, RXRa partner concentration 90 nM)
Summary of the method: as §1

[5] = tested on: LXRb homodimer (NR concentration 270 nM)
Summary of the method: as §1

[6] = tested on: PPARa:RXRa (NR concentration 270 nM, RXRa partner concentration 90 nM)
Summary of the method: as §1

[7] = tested on: PPARg:RXRa (NR concentration 180 nM, RXRa partner concentration 90 nM)
Summary of the method: as §1

[8] = tested on: PPARg:RXRa 270nM:90nM, anti-RXR (NR concentration 270 nM, RXRa partner concentration 90 nM)
Summary of the method: as §1

[9] = tested on: PPARg:RXRa 30nM:10nM, anti-RXR (NR concentration 30 nM, RXRa partner concentration 10 nM)
Summary of the method: as §1

[10] = tested on: PPARg:RXRa 90nM:30nM, anti-RXR (NR concentration 90 nM, RXRa partner concentration 30 nM)
Summary of the method: as §1

Sequence | PBM binding z-score [1] | PBM binding z-score [2] | PBM binding z-score [3] | PBM binding z-score [4] | PBM binding z-score [5] | PBM binding z-score [6] | PBM binding z-score [7] | PBM binding z-score [8] | PBM binding z-score [9] | PBM binding z-score [10]
CCGGCTGGGGCAAAGGTTACCATACTCAGTACGA | 1.59 | 1.59 | -0.197 | 2.03 | -1.05 | 4.48 | 8.25 | 7.31 | 6.14 | 7.57
GCTAGCAGGCCATTTGGGTCACTCAATGACGGGC | 0.232 | -0.126 | -0.618 | -0.0783 | -0.885 | 1.34 | 0.697 | 0.632 | -0.477 | -0.0514
GCTGCTAGTTCAGGTTGGTCAGCTAACGGGTACG | -0.234 | -0.0295 | -0.196 | -0.351 | -0.495 | -0.285 | -0.479 | -0.127 | -0.906 | -0.226
GCTATTAGTTGAAAGGGCATCCGAATGATTCTCG | 0.204 | 0.581 | 0.00348 | 0.69 | 0.0114 | 2.22 | 2.35 | 4.39 | 2.34 | 3.96
CCTACCAGGCCAATCTGGGTCACTCAAGGCTTGA | 1.15 | 1.52 | 0.0755 | 1.01 | -0.051 | 2.92 | 2.3 | 2.4 | -0.0148 | 1.57
AGAATGAGGTTAAGATCAGGGTAACAGAATACAT | 2.5 | 2.47 | 0.0614 | 2.01 | -0.068 | 3.68 | 2.64 | 2.66 | 0.832 | 1.9
TGAATGAGGTTATAAGATCAGGGCACGTTGCAAA | 1.49 | 1.49 | 0.117 | 1.32 | 0.0684 | 2.9 | 1.62 | 1.95 | 0.914 | 1.63
TCATATAGGTAATACGGGTGAAAGTCGGCATCTA | 0.703 | 0.697 | 0.104 | 0.839 | 0.196 | 1.79 | 1.31 | 2.56 | 3.81 | 3.07
GCTCGGAGGACAAGTTCAGAGCTTTGTCCGTAGA | 0.263 | 0.115 | -0.227 | 0.0203 | -0.625 | 0.311 | -0.94 | -0.31 | -1.15 | -0.738
CCTAGCAGGCCAATCTGGGACACTCAAGGCTTGA | 0.127 | -0.43 | -0.779 | -1.13 | -0.814 | -0.0365 | 0.255 | -0.496 | -0.884 | -0.673
TCATATAGGTAAGACAGGTGAAAGTCGGCATCTA | 1.17 | 1.21 | 0.129 | 0.604 | 0.0128 | 1.49 | 0.925 | 2.42 | 4.15 | 3.3
CCAGACAGGGGAAAGGTAACTCAGTCTGGTACGC | -0.0858 | -0.233 | -0.21 | 0.0681 | -0.648 | 1.46 | 2.34 | 3.79 | 1.37 | 3.25
GCTTGTAGATCAAGATTAAGAAAGACTAAGCTAA | -0.857 | -0.792 | -0.561 | -0.525 | -0.737 | -0.32 | 0.226 | -0.333 | -0.252 | -0.334
GGAACGAGGGCAAGTTGATAGGAGAGTTTGATGG | 0.63 | 0.287 | -0.48 | 0.289 | -0.332 | 1.81 | 1.05 | 0.946 | 0.0757 | 0.63
AATACTGGGTCACTAGGCCAGAGTAGGTACGAAT | 1.9 | 1.69 | 0.246 | 1.5 | 0.438 | 4.37 | 8.02 | 5.97 | 3.2 | 4.75
CATACAGGGTTAGCTAGGCCAGAGTAGGGACGGC | 0.0541 | 0.22 | -0.431 | -0.176 | -0.302 | 0.689 | 0.625 | 0.647 | -0.0439 | 0.397
CGAACGAGGGCATGAGTAGATAGCAAATGCCGAT | 0.0959 | 0.081 | -0.748 | -0.189 | -1.08 | 0.99 | 1.4 | 0.988 | 0.168 | 0.198
GGAACGAGGGCAACGTTGATAGCATCTGTCGACG | 0.32 | 0.21 | -0.371 | 0.0442 | -0.855 | 1.59 | 1.9 | 1.95 | 0.134 | 1.2
AGTCAAAGTTCATCTAGGTAAGGTAAGATATGCT | 6.12 | 6.16 | 5.26 | 4.05 | 1.73 | 5.02 | 6.22 | 6.34 | 3.3 | 5.66
GCGTCTGGGGCAAAGCAGGTTACCATAAGGTTGG | 0.56 | 0.162 | -0.429 | 0.26 | -0.82 | 1.26 | 0.532 | 0.46 | -0.355 | 0.0417
CCATACGGGTCACTCCAGGTTATAGCATCGGAGT | 4.55 | 7.37 | 1.79 | 5.15 | 0.265 | 4.18 | 3.46 | 3.28 | 1.27 | 2.68
TCTATTAGGTGAAGGGCAACCGACGAGTCCGTTT | 0.937 | 1.07 | 0.449 | 0.669 | 0.667 | 2.44 | 4 | 5.18 | 4.86 | 5.44
TAGCCTAGGTCATGGGCCAGTAAACCACGCGAAC | 4.54 | 3.68 | 0.175 | 2.43 | -0.182 | 4.46 | 3.46 | 3.97 | 1.13 | 2.88
TCTACTAGTTGAAGGGCAACCGACGAGTCCGTTT | 0.338 | 0.156 | -0.296 | 0.212 | -0.37 | 0.726 | 0.214 | 1.58 | 3.03 | 2.48
CCTAGTAGGCCAATCTGGGTCACTCAAGGCTTGA | 0.701 | 1.69 | -0.399 | 1.2 | -0.38 | 3.58 | 3.41 | 3.08 | 0.257 | 2.26
